The values below come from PubChem BioAssay.

Active and inactive are the calls of the source.

Experiment [1] has as its system Human papillomavirus type 1a protein E7 (residues 44-93). The experiment is described as follows: small molecules binding HPV E7 44-93 – biochemical, small-molecule microarray, residues 44-93, 635 nm fluorescence, primary screen (AID 1108).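 Note: E7 fragment applied at 1 µg/mL in TBST for 1 h at 4 C; score combines spot fluorescence with its signal to noise ratio.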 The following applies: fluorescence 635 nm, higher = more signal.
Experiment [2] can be described thus: hepatitis C replication reporter changes, two-sided – Huh7 cells, luciferase reporter, HCV replication inhibitor project, primary screen (AID 1109).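 Note: huh7 hepatoma cells harbouring a luciferase neomycin HCV replicon reporter; luciferase luminescence as measure of HCV replicon replication; test concentration not given here.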 The following applies: Huh7 HCV replicon luciferase reporter, 48 h; higher = more signal.
The target in experiment [3] is Left-right determination factor 2 (Homo sapiens) (UniProt O00292). The experiment is described as follows: small molecules binding LEFTY2 protein – biochemical, small-molecule microarray, 635 nm fluorescence scan, primary screen (AID 1110). Particulars: higher = more signal.
The target in experiment [4] is Calmodulin-1 (Homo sapiens) (UniProt P0DP23). The experiment is described as follows: small molecules binding calmodulin-1 with EGTA – biochemical, small-molecule microarray, Cy5-labelled CALM1, profiling panel (AID 1111).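 Note: labelled calmodulin applied in Tris saline Tween buffer holding calcium plus EGTA and DTT.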 Particulars: Cy5-CALM1 binding fluorescence, higher = more signal.
Experiment [5] shares this target. Briefly: small molecules binding Ca-loaded calmodulin-1 – biochemical, small-molecule microarray, Cy5-labelled CALM1, plus calcium, artefact control for SMM control-protein annotation, profiling panel (AID 1112).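 Note: score merges spot fluorescence with signal to noise from triplicate slides.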 The following applies: Cy5-CALM1 binding fluorescence, higher = more signal.
Experiment [6] can be described thus: probe aWnt5a binding to arrayed compounds – biochemical, biotinylated probe, 635/667 nm fluorescence, primary screen (AID 1113).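 Note: score merges 667 nm fluorescence intensity with signal-to-noise per printed feature.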 The following applies: small-molecule microarray, higher = more signal.
Experiment [7] is described as follows: probe aShh binding to arrayed compounds – biochemical, biotinylated probe, 635/667 nm fluorescence, primary screen (AID 1114).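 Note: probe is biotin-labelled aShh protein from a stem cell growth factor screen; measures binding of labelled protein to compounds printed on the slide; score merges feature fluorescence at 667 nm with signal-to-noise.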 Particulars: small-molecule microarray, higher = more signal.
The nature of experiment [8]: probe aNog binding to arrayed compounds – biochemical, biotinylated probe, 635/667 nm fluorescence, primary screen (AID 1115).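 Note: probe is biotinylated aNog protein used at 0.15 µg/mL for 1 h at 4 C; z-score combines 667 nm fluorescence of each spot with its signal to noise.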 The following applies: small-molecule microarray, higher = more signal.
The target of experiment [9] is Torsin-1A-interacting protein 1 (Homo sapiens) (UniProt Q5JTV8). Briefly: compound microarray binding of lysate hLAP1 – cell lysate, small-molecule microarray, COS7 lysate, 635/667 nm fluorescence, primary screen (AID 1116). The following applies: 635 nm fluorescence, higher = more signal.
The target of experiment [10] is Alpha-bungarotoxin (Bungarus multicinctus) (UniProt P60615). The experiment is described as follows: compounds binding labelled alpha-BTX control protein – biochemical, small-molecule microarray, Alexa647 label, 635/667 nm fluorescence, artefact control for SMM control protein annotation, profiling panel (AID 1117). Particulars: alpha-BTX-A647 binding fluorescence, higher = more signal.

For experiment [11], the target named is Albumin (Bos taurus) (UniProt P02769). Briefly: compounds binding labelled BSA control protein – biochemical, small-molecule microarray, Alexa647 label, 635/667 nm fluorescence, artefact control for SMM control protein annotation, profiling panel (AID 1118).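 Note: score merges 667 nm emission intensity and signal-to-noise per printed compound spot.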 The following applies: BSA-A647 binding, fluorescence 635 nm, higher = more signal.
Experiment [12] is described as follows: probe aXIP binding to arrayed compounds – biochemical, NeuroSMM set, 635/667 nm fluorescence, primary screen (AID 1119).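 Note: probe is the protein aXip251-270 applied at 1 µg/mL to compound-printed slides; binding of probe to printed compounds measured as 667 nm fluorescence plus signal to noise.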 Particulars: small-molecule microarray, higher = more signal, called active from +8 up or from −8 down.
A short description of experiment [13]: probe aNOTCH3 binding on compound microarray – biochemical, small-molecule microarray, 635/667 nm fluorescence, primary screen (AID 1120).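 Note: probe is a biotin-tagged antibody raised against NOTCH3 rather than NOTCH3 protein; score merges spot fluorescence near 667 nm with spot signal to noise.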 Particulars: higher = more signal.
Experiment [14] can be described thus: probe aNOTCH2 binding on compound microarray – biochemical, small-molecule microarray, 635/667 nm fluorescence, primary screen (AID 1121).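 Note: score merges feature fluorescence read at 667 nm with its signal to noise.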 The following applies: higher = more signal.
Experiment [15] deals with Carbonic anhydrase 2 (Homo sapiens) (UniProt P00918). The experiment is described as follows: compounds binding carbonic anhydrase 2 – biochemical, small-molecule microarray, Alexa647-labelled CAII, profiling panel (AID 1122). Particulars: CAII-A647 binding fluorescence, higher = more signal.
Experiment [16] can be described thus: COS7 lysate on small-molecule microarray, probe aHis, 635 nm (AID 1123).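 Note: z-score combines 667nm fluorescence intensity with signal-to-noise per printed compound spot.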 The following applies: COS7 cell lysate, fluorescence, higher = more signal.
The nature of experiment [17]: probe aLAP1 signal on lysate-treated microarray – cell lysate, small-molecule microarray, COS7 lysate, primary screen (AID 1124).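 Note: lysate comes from COS7 cells expressing LAP1 and is applied at 0.3 µg/mL; score merges spot fluorescence near 667 nm with signal-to-noise over triplicate slides.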 Particulars: probe aLAP1, fluorescence, higher = more signal.
The subject of experiment [18] is Sam68 (KHDRBS1). Briefly: compounds binding KHDRBS1 protein – biochemical, small-molecule microarray, 635 nm fluorescence, primary screen (AID 1125).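 Note: score merges 667 nm channel intensity with signal to noise over triplicate slides.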 Particulars: higher = more signal.
For experiment [19], the system named is Chordin-like protein 2 (CHRDL2). The experiment is described as follows: compounds binding chordin-like 2 – biochemical, small-molecule microarray, 635 nm fluorescence, primary screen (AID 1126).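 Note: printed compound slides probed with Chrdl2 protein at 4 µg/mL for 1 h at 4 C; score merges 667 nm emission intensity with signal to noise over three replicate slides.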 The following applies: fluorescence 635 nm, higher = more signal.
Experiment [20] addresses Concanavalin-A (Canavalia ensiformis) (UniProt P02866). Briefly: compounds binding concanavalin A lectin – biochemical, small-molecule microarray, Alexa647 label, 635 nm, artefact control for SMM control protein annotation, primary screen (AID 1127).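 Note: z combines 667 nm emission intensity with signal-to-noise across three replicate slides.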 Particulars: ConA-A647 binding fluorescence, higher = more signal.

Chain of Alpha-bungarotoxin (Bungarus multicinctus) (P60615 whole entry, looked up): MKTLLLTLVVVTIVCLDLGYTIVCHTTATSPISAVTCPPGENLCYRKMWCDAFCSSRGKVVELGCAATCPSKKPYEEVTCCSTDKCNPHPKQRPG
Chain of Left-right determination factor 2 (Homo sapiens) (O00292 whole entry, looked up): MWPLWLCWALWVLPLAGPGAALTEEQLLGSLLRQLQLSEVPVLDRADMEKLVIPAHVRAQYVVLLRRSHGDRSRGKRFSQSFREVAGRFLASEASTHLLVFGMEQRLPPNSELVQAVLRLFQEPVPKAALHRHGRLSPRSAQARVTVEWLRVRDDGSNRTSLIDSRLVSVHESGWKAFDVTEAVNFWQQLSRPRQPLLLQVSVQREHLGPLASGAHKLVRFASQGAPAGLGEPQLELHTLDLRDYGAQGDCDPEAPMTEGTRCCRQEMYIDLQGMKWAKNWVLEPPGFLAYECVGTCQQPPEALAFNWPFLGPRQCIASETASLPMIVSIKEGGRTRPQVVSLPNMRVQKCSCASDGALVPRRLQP
Chain of Concanavalin-A (Canavalia ensiformis) (P02866 whole entry, looked up): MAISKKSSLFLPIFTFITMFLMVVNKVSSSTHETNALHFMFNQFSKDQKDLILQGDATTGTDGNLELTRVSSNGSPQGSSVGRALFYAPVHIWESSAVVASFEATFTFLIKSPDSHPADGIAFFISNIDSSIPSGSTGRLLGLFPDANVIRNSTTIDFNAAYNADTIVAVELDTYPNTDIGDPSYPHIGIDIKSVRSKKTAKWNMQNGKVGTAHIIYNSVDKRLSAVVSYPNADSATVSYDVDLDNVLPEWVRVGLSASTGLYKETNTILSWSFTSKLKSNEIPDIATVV
Chain of Torsin-1A-interacting protein 1 (Homo sapiens) (Q5JTV8 whole entry, looked up): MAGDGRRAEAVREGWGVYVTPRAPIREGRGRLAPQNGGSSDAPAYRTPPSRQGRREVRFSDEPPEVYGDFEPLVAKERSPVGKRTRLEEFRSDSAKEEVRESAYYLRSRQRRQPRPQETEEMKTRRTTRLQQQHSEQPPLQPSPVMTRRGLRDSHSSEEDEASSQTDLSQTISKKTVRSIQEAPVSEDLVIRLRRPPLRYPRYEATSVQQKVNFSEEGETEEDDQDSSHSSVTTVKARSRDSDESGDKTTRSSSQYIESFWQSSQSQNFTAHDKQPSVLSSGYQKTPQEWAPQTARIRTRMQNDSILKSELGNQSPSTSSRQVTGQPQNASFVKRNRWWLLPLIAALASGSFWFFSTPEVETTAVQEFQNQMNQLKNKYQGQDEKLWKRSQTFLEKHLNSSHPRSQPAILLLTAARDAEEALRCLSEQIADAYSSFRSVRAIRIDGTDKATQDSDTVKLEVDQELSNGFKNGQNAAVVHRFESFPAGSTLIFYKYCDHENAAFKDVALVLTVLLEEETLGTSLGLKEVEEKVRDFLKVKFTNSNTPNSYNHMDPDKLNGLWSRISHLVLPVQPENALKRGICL
Chain of Albumin (Bos taurus) (P02769 whole entry, looked up): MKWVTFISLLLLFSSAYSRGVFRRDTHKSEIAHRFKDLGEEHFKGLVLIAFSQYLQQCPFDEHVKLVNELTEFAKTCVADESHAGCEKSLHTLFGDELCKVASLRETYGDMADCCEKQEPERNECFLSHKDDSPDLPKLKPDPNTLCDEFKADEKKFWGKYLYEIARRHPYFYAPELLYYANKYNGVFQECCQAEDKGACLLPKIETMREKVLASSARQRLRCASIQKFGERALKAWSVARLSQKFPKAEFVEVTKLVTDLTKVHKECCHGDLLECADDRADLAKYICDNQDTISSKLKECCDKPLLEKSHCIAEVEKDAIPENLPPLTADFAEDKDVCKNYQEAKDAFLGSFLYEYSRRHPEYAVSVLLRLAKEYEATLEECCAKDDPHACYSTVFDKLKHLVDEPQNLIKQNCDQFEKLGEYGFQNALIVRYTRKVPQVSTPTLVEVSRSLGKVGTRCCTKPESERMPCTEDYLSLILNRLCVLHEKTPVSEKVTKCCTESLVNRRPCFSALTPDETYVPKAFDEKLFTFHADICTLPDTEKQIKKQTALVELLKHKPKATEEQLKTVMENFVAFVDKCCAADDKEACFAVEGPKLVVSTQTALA

Turning to `CN1C(=O)C2C=CC(C(O)C3CCCCC3)N(N(c3ccccc3)c3ccccc3)C2C1=O` (stereo not given), the composite z-score in experiment [1] was -1.93; in experiment [3] it was -0.939; in experiment [4], 0.142; in [5], 0.405; in experiment [6] it was 0.204; in experiment [7] it was 0.117. Also, the composite z-score in experiment [8] was 0.0294; in [9] it was 0.0416; in [10], -0.232; in experiment [11], -0.0103; in experiment [13], 0.367; in experiment [14], 0.232. Further, the composite z-score is 0.72 in [15]; 2.56 in [16]; 1.21 in [17]; -0.864 in experiment [18]; -1.04 in experiment [19]; -1.27 in experiment [20]. In experiment [2], this compound displayed a z-score of -0.15. In experiment [12], the composite Z-score is 0.54 (inactive).

`CN1C(=O)C2C=CC(C(O)COCc3ccccc3)N(Nc3ccccc3)C2C1=O` (stereo not given): the composite z-score in experiment [1] was 0.372; in experiment [3] it was 0.0615; in [4], -0.0981; in [5] it was -0.57; in experiment [6] it was 0.0403; in [7] it was -0.0793. For the same compound, the composite z-score was 1.03 in experiment [8]; 0.661 in experiment [9]; 0.347 in [10]; 0.898 in experiment [11]; 0.348 in experiment [13]; -0.127 in experiment [14]. Also, the composite z-score in experiment [15] is 0.81; in [16] it was 1.44; in experiment [17], -0.0468; in experiment [18], 0.616; in experiment [19], -0.142; in [20], 0.479. In [2], this compound registered a z-score of 0.74. In addition, the composite Z-score in [12] was -0.0217 (inactive).

As for `CCN(CC)c1ccc(N2CC=CC34O[C@@H]5/C=C\CCCOC(=O)C5[C@H]3C(=O)N(CCCCCCO)[C@@H]4C2=O)cc1` (stereo not given in full), the composite z-score was -0.117 in experiment [1]; -1.76 in experiment [3]; -1.18 in experiment [4]; -1.05 in [5]; -0.139 in [6]; 0.147 in [7]. Further, the composite z-score in [8] was -0.0439; in [9] it was 1.26; in experiment [10] it was -0.855; in experiment [11] it was 0.248; in experiment [13], -0.194; in experiment [14], -0.145. For the same compound, the composite z-score in [15] was 0.898; in experiment [16] it was 0.846; in experiment [17], 0.613; in [18], -0.32; in experiment [19] it was -2.28; in experiment [20] it was -0.642. Moreover, the z-score in experiment [2] was found to be 0.444. Further, in [12], the composite Z-score was 0.703 (inactive).

Consider `C=CC[C@]1(C(=O)N2CCOCC2)N=C(c2ccc(OCCCO)cc2)O[C@H]1c1ccccc1CN=[N+]=[N-]`, for which the composite z-score in experiment [1] came out at 1.42; in experiment [3] it was 0.366; in experiment [4] it was 1.84; in [5] it was 0.403; in experiment [6], 0.127; in experiment [7] it was 0.398. For the same compound, the composite z-score in experiment [8] is 1.88; in experiment [9], 1.94; in experiment [10] it was 0.948; in experiment [11], 0.971; in experiment [13] it was 0.533; in experiment [14], 0.0402. The composite z-score in experiment [15] was 0.385; in [16] it was 2.92; in [17], 1.64; in experiment [18] it was 1.29; in experiment [19] it was -0.321; in [20] it was 1.15. In [2], this compound returned a z-score of -1.85. In experiment [12], the composite Z-score was 0.0707 (inactive).

Regarding `COCCOC(=O)N1C(=O)[C@@]2(c3cc(C#CCNC(N)=O)ccc31)[C@H](c1ccc(OCCO)cc1)N1[C@H](c3ccccc3)[C@H](c3ccccc3)OC(=O)[C@H]1[C@@H]2C(=O)N1CCN(c2ncccn2)CC1`, the composite z-score is 1.23 in experiment [1]; 0.93 in [3]; 0.515 in experiment [4]; 0.53 in [5]; 0.0657 in [6]; -0.138 in experiment [7]. In addition, the composite z-score was -0.0724 in experiment [8]; 0.895 in experiment [9]; 0.505 in experiment [10]; 0.358 in experiment [11]; 0.31 in experiment [13]; 0.09 in [14]. The composite z-score in experiment [15] was found to be 0.2; in experiment [16], 0.887; in experiment [17], 0.558; in experiment [18], 1.29; in [19], 0.908; in experiment [20], 1.11. The z-score in [2] was -0.0743. The composite Z-score in [12] is 0.764 (inactive).

For `COC(=O)[C@]1(Cc2ccccc2CN=[N+]=[N-])N=C(c2ccc(OCCCO)cc2)O[C@@H]1c1ccccc1`, the composite z-score in experiment [1] was -1.61; in experiment [3], -1.63; in [4] it was -0.103; in experiment [5], 0.128; in experiment [6], -0.228; in [7] it was -0.0793. Further, the composite z-score in [8] is -0.361; in [9], -1.18; in experiment [10] it was 1.13; in [11], -0.312; in experiment [13], -0.122; in experiment [14], -0.0194. For the same compound, the composite z-score in experiment [15] is 0.563; in [16], 0.243; in experiment [17], -0.779; in [18], -0.776; in [19] it was -0.928; in [20] it was 0.694. In addition, the z-score in experiment [2] was -3.19. The composite Z-score in experiment [12] was 0.667 (inactive).
